# Legend:
# Experiment in all cases: DAPPL (digital affinity profiling via proximity ligation, sequencing); 10 mM Tris-HCl pH 7.5, 50 mM NaCl, 1 mM DTT, 4% glycerol, room temperature, 30 min; GST-TFs on glutathione beads, 16-mer random dsDNA library, 0.1% formaldehyde crosslink after washing; high values mean tight binding
# FEV = biological target: T1, FEV (Homo sapiens, UniProt Q99581 1-238); conditions: protein: recombinant; tags: N-terminal GST; dsDNA, one strand shown
# T1 sequence: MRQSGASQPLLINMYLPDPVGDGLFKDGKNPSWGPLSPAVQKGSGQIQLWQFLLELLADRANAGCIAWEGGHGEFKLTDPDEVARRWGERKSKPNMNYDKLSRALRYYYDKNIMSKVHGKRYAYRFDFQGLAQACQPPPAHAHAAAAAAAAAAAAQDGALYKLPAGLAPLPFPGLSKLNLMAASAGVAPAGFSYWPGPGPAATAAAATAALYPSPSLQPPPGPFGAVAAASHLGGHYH
# Outline: (§1)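 Human transcription factors fused to GST were expressed in yeast, captured on glutathione beads, given DNA barcodes and pooled with a GST-only negative control. Pools were incubated with 200 nmole of a 16-mer random double-stranded DNA library in Tris/NaCl/DTT/glycerol buffer at room temperature for 30 min. They were then washed, crosslinked with 0.1% formaldehyde, proximity-ligated (BsaI/T4 ligase, 1 h, 37 °C), PCR-amplified and sequenced on an Illumina NextSeq500. Binding signal is each 6-mer's read frequency for a factor divided by its frequency for the GST control.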
# ETV5 = ETV5 (Homo sapiens, UniProt P41161 1-510); conditions: protein: recombinant; tags: N-terminal GST; dsDNA, one strand shown
# Sequence of ETV5 (P41161 whole entry): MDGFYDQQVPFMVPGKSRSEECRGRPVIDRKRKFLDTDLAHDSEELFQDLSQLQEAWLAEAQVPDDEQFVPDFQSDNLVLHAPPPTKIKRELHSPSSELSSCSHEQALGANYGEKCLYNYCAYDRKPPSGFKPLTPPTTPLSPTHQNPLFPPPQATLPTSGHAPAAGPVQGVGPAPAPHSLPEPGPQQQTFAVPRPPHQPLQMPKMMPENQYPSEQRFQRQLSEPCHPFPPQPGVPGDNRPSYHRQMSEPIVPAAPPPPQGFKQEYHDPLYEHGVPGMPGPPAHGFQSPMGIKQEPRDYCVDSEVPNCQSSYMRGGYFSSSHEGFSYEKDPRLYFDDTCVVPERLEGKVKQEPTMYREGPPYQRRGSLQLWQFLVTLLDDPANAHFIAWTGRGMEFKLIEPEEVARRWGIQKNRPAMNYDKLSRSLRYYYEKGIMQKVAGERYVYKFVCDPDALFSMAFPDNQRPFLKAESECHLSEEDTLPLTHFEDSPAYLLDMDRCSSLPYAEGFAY
# Outline: as §1
# HSF1 = HSF1 (Homo sapiens, UniProt Q00613 1-529); conditions: protein: recombinant; tags: N-terminal GST; chain copies: 3; dsDNA, one strand shown
# Sequence of HSF1 (Q00613 whole entry): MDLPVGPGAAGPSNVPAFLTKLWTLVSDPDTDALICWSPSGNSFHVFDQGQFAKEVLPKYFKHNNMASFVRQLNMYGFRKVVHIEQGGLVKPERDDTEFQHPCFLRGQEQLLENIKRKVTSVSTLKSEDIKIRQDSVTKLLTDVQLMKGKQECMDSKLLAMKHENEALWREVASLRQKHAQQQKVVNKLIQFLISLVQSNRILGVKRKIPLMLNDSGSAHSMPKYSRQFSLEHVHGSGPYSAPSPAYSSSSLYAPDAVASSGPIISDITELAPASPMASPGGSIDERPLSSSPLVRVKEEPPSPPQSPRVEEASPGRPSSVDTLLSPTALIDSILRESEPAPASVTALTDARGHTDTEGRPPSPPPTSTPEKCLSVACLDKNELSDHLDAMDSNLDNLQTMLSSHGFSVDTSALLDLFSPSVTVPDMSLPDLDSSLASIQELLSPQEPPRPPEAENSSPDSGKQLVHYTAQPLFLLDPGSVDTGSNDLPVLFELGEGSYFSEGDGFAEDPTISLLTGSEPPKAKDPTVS
# Outline: as §1
# SPIC = biological target: T2, SPIC (Homo sapiens, UniProt Q8N5J4 1-248); conditions: protein: recombinant; tags: N-terminal GST; dsDNA, one strand shown
# T2 sequence: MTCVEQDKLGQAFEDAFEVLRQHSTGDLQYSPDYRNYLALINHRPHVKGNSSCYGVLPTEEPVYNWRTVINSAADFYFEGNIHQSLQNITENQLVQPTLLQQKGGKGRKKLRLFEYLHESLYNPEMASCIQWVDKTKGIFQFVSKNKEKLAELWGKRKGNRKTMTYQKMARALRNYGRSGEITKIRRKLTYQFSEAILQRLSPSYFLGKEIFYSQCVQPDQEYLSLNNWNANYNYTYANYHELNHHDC
# Outline: as §1
# ELF4 = ELF4 (Homo sapiens, UniProt Q99607 1-663); conditions: protein: recombinant; tags: N-terminal GST; dsDNA, one strand shown
# Sequence of ELF4 (Q99607 whole entry): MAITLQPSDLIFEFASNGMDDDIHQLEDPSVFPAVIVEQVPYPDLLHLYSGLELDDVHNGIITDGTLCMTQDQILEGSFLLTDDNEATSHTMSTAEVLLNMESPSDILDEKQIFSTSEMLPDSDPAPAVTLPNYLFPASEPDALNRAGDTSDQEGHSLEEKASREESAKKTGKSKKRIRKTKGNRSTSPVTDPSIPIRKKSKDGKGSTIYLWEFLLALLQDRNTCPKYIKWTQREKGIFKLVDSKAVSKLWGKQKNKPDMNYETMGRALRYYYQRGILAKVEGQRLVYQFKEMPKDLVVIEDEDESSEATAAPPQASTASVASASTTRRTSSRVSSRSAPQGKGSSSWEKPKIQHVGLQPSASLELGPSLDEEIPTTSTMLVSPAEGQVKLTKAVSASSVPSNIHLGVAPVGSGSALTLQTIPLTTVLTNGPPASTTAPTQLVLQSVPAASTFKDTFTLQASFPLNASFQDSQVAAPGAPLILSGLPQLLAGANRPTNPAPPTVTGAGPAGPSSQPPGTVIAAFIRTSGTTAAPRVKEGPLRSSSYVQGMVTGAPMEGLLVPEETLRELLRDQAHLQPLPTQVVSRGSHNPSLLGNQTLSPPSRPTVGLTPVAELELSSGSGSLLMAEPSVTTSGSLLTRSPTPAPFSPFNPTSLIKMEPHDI
# Outline: as §1
# ELK4 = biological target: T3, ELK4 (Homo sapiens, UniProt P28324-2 1-405); conditions: protein: recombinant; tags: N-terminal GST; dsDNA, one strand shown
# T3 sequence: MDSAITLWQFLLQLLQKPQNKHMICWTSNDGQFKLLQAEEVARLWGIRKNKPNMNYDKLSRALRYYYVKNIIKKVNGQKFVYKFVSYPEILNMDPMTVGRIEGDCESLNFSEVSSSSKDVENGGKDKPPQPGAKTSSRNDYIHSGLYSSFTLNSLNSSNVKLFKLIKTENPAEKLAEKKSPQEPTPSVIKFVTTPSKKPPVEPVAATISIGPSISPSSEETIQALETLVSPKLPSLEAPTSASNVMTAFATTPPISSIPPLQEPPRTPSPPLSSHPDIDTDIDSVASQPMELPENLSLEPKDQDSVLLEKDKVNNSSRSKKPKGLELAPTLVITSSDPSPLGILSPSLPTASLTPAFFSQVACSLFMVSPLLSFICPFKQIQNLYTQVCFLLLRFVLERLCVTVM
# Outline: as §1
# ETV2 = biological target: T4, ETV2 (Homo sapiens, UniProt O00321 1-342); conditions: protein: recombinant; tags: N-terminal GST; dsDNA, one strand shown
# T4 sequence: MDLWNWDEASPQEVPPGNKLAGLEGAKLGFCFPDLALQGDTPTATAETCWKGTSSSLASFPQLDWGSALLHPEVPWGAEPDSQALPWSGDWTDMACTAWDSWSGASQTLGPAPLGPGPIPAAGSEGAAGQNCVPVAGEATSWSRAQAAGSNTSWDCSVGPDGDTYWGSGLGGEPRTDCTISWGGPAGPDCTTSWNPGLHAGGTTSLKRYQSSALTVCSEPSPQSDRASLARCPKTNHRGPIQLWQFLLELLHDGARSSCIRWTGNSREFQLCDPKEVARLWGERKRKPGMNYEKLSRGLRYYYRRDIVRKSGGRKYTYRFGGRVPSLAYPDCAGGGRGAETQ
# Outline: as §1
# ELF3 = biological target: T5, ELF3 (Homo sapiens, UniProt P78545 1-371); conditions: protein: recombinant; tags: N-terminal GST; dsDNA, one strand shown
# T5 sequence: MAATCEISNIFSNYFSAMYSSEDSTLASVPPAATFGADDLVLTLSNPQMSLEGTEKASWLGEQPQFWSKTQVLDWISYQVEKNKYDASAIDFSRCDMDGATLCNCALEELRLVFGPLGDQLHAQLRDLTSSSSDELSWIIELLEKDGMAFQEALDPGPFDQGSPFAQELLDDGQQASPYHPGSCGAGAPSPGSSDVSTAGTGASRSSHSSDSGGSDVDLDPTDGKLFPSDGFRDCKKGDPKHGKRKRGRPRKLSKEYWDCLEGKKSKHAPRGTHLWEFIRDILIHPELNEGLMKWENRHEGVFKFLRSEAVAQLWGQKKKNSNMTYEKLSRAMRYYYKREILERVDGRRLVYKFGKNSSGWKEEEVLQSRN
# Outline: as §1
# CRX = CRX (Homo sapiens, UniProt O43186 1-299); conditions: protein: recombinant; tags: N-terminal GST; dsDNA, one strand shown
# Sequence of CRX (O43186 whole entry): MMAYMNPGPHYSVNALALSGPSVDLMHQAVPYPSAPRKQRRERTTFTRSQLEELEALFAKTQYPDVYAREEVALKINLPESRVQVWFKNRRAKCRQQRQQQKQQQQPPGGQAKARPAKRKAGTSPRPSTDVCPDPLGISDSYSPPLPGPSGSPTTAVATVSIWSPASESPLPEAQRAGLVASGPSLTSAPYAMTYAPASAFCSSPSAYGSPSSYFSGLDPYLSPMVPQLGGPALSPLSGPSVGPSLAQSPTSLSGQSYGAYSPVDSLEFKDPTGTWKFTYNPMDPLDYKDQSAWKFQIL
# Outline: as §1
# ETV1 = ETV1 (Homo sapiens, UniProt P50549 1-477); conditions: protein: recombinant; tags: N-terminal GST; dsDNA, one strand shown
# Sequence of ETV1 (P50549 whole entry): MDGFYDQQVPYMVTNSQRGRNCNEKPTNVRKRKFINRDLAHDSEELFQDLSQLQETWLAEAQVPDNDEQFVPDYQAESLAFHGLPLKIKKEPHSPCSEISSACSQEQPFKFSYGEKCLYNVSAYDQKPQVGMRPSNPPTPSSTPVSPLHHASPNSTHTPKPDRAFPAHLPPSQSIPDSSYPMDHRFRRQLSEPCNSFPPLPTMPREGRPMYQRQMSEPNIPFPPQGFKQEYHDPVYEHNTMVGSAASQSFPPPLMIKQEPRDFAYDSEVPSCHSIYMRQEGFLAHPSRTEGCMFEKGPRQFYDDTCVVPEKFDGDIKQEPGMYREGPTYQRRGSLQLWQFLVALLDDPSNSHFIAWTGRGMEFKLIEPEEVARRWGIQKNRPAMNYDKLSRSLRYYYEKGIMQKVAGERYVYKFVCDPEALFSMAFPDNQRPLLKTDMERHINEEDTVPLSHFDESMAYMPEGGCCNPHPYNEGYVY
# Outline: as §1
# ERF = biological target: T6, ERF (Homo sapiens, UniProt P50548 1-548); conditions: protein: recombinant; tags: N-terminal GST; dsDNA, one strand shown
# T6 sequence: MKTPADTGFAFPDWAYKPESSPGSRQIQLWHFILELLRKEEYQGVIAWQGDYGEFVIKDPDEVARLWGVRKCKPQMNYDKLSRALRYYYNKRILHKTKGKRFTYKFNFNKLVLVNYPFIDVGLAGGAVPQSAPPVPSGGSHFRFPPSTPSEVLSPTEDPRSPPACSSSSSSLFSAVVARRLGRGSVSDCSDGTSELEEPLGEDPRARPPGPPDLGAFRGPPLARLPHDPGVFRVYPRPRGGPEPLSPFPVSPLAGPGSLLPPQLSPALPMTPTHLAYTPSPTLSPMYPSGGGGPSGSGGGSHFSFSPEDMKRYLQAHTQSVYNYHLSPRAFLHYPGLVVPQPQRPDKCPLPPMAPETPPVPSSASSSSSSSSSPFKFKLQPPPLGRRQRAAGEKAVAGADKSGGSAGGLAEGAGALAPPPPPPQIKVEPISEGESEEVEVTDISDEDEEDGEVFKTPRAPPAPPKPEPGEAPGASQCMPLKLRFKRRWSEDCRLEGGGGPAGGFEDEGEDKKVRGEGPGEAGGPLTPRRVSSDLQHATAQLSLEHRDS
# Outline: as §1
# ETV3L = biological target: T7, ETV3L (Homo sapiens, UniProt Q6ZN32 1-361); conditions: protein: recombinant; tags: N-terminal GST; dsDNA, one strand shown
# T7 sequence: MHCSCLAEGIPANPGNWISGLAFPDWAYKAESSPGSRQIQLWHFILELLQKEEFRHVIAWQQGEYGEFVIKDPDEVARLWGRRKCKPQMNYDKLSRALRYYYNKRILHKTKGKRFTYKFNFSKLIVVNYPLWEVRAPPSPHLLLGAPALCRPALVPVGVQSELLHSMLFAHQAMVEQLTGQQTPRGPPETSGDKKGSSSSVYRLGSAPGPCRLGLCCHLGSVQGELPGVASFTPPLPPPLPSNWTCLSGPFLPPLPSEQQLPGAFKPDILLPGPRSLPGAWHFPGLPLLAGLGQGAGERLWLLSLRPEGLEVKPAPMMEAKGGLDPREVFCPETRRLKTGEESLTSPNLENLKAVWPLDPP
# Outline: as §1
# ETS2 = biological target: T8, ETS2 (Homo sapiens, UniProt P15036 1-469); conditions: protein: recombinant; tags: N-terminal GST; dsDNA, one strand shown
# T8 sequence: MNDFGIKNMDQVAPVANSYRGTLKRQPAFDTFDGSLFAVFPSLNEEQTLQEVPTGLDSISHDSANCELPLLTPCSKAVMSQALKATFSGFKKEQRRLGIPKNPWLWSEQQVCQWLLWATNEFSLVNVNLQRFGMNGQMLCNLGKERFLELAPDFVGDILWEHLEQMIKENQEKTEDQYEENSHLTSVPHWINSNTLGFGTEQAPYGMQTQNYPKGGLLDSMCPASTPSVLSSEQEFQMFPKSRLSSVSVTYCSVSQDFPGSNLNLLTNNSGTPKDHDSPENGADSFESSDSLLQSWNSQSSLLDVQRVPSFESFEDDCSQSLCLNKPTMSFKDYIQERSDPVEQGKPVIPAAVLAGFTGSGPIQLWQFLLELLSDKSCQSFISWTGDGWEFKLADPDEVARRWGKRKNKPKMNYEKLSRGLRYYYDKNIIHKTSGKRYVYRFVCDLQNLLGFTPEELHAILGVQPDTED
# Outline: as §1
# SPDEF = biological target: T9, SPDEF (Homo sapiens, UniProt O95238 1-335); conditions: protein: recombinant; tags: N-terminal GST; dsDNA, one strand shown
# T9 sequence: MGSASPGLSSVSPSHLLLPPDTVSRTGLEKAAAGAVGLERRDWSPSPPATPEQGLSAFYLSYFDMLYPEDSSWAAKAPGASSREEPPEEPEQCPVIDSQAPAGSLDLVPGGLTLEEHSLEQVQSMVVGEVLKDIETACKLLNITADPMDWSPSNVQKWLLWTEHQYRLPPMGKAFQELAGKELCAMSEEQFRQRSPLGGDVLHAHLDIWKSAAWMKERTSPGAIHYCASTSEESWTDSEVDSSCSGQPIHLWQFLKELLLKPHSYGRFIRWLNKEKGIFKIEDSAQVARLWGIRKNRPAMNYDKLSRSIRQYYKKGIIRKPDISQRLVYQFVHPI
# Outline: as §1
# ETV7 = biological target: T10, ETV7 (Homo sapiens, UniProt Q9Y603 1-341); conditions: protein: recombinant; tags: N-terminal GST; dsDNA, one strand shown
# T10 sequence: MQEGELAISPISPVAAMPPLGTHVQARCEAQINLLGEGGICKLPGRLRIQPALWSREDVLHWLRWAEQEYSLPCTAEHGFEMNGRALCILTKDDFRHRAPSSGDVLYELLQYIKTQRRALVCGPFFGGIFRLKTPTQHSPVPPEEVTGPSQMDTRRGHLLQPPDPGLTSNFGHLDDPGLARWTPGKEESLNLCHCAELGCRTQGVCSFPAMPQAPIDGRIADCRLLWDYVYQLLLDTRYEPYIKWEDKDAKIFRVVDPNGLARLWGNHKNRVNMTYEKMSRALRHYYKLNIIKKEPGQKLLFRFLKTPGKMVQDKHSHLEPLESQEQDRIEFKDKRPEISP
# Outline: as §1
# ELF5 = biological target: T11, ELF5 (Homo sapiens, UniProt Q9UKW6-2 1-255); conditions: protein: recombinant; tags: N-terminal GST; dsDNA, one strand shown
# T11 sequence: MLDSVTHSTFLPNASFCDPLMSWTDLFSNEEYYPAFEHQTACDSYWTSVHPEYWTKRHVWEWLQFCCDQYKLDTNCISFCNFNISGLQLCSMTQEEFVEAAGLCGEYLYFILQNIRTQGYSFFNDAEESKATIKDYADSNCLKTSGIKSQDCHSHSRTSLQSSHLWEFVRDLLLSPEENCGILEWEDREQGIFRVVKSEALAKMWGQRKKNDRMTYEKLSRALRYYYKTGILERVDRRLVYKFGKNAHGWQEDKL
# Outline: as §1
# ETV3 = biological target: T12, ETV3 (Homo sapiens, UniProt P41162-2 1-143); conditions: protein: recombinant; tags: N-terminal GST; dsDNA, one strand shown
# T12 sequence: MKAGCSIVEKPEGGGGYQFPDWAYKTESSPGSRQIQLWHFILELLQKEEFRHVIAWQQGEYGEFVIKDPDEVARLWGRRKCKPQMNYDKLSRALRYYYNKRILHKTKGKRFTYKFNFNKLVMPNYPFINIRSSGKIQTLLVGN
# Outline: as §1
# ETV6 = ETV6 (Homo sapiens, UniProt P41212 1-452); conditions: protein: recombinant; tags: N-terminal GST; dsDNA, one strand shown
# Sequence of ETV6 (P41212 whole entry): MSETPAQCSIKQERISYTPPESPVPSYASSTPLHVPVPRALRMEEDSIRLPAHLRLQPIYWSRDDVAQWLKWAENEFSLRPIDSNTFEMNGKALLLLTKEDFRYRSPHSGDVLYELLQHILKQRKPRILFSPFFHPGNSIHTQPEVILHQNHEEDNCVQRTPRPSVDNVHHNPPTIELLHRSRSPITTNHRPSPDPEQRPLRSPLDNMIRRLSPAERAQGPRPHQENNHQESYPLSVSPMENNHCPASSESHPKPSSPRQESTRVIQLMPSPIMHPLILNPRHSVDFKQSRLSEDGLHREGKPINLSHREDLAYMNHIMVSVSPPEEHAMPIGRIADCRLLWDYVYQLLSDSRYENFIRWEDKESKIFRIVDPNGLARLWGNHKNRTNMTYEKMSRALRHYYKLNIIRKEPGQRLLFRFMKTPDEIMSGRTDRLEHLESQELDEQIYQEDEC
# Outline: as §1
sequence,measurement,setting,value
CACGTA,binding signal,FEV,"1.1 fold enrichment (6-mer frequency, TF over GST control)"
same,binding signal,ETV5,"1.13 fold enrichment (6-mer frequency, TF over GST control)"
same,binding signal,HSF1,"1.05 fold enrichment (6-mer frequency, TF over GST control)"
same,binding signal,SPIC,"1.22 fold enrichment (6-mer frequency, TF over GST control)"
same,binding signal,ELF4,"1.2 fold enrichment (6-mer frequency, TF over GST control)"
same,binding signal,ELK4,"1.23 fold enrichment (6-mer frequency, TF over GST control)"
same,binding signal,ETV2,"1.09 fold enrichment (6-mer frequency, TF over GST control)"
same,binding signal,ELF3,"1.18 fold enrichment (6-mer frequency, TF over GST control)"
same,binding signal,CRX,"1.06 fold enrichment (6-mer frequency, TF over GST control)"
same,binding signal,ETV1,"1.14 fold enrichment (6-mer frequency, TF over GST control)"
same,binding signal,ERF,"1.19 fold enrichment (6-mer frequency, TF over GST control)"
same,binding signal,ETV3L,"1.17 fold enrichment (6-mer frequency, TF over GST control)"
same,binding signal,ETS2,"1.14 fold enrichment (6-mer frequency, TF over GST control)"
same,binding signal,SPDEF,"1.15 fold enrichment (6-mer frequency, TF over GST control)"
same,binding signal,ETV7,"1.18 fold enrichment (6-mer frequency, TF over GST control)"
same,binding signal,ELF5,"1.15 fold enrichment (6-mer frequency, TF over GST control)"
same,binding signal,ETV3,"1.16 fold enrichment (6-mer frequency, TF over GST control)"
same,binding signal,ETV6,"1.11 fold enrichment (6-mer frequency, TF over GST control)"

# Reference: publication PMC7862700, “An all-to-all approach to the identification of sequence-specific readers for epigenetic DNA modifications on cytosine”
